nsP2pro primary – inhibitors of chikungunya virus nsP2 protease; Q8JUX6; AID 1964107; Potency, µM (highest dose often 24.9 µM), without a hit: at the top dose activity change, negative = inhibition, most hits filed as inhibitors; hit rate 1.1% among 31,000; FRET peptide cleavage, nsP2pro, fluorescence 1 h; calls by dose curve; further: nearly all actives have a fitted effect of over 60% in size
Target sequence (Q8JUX6 whole entry, looked up): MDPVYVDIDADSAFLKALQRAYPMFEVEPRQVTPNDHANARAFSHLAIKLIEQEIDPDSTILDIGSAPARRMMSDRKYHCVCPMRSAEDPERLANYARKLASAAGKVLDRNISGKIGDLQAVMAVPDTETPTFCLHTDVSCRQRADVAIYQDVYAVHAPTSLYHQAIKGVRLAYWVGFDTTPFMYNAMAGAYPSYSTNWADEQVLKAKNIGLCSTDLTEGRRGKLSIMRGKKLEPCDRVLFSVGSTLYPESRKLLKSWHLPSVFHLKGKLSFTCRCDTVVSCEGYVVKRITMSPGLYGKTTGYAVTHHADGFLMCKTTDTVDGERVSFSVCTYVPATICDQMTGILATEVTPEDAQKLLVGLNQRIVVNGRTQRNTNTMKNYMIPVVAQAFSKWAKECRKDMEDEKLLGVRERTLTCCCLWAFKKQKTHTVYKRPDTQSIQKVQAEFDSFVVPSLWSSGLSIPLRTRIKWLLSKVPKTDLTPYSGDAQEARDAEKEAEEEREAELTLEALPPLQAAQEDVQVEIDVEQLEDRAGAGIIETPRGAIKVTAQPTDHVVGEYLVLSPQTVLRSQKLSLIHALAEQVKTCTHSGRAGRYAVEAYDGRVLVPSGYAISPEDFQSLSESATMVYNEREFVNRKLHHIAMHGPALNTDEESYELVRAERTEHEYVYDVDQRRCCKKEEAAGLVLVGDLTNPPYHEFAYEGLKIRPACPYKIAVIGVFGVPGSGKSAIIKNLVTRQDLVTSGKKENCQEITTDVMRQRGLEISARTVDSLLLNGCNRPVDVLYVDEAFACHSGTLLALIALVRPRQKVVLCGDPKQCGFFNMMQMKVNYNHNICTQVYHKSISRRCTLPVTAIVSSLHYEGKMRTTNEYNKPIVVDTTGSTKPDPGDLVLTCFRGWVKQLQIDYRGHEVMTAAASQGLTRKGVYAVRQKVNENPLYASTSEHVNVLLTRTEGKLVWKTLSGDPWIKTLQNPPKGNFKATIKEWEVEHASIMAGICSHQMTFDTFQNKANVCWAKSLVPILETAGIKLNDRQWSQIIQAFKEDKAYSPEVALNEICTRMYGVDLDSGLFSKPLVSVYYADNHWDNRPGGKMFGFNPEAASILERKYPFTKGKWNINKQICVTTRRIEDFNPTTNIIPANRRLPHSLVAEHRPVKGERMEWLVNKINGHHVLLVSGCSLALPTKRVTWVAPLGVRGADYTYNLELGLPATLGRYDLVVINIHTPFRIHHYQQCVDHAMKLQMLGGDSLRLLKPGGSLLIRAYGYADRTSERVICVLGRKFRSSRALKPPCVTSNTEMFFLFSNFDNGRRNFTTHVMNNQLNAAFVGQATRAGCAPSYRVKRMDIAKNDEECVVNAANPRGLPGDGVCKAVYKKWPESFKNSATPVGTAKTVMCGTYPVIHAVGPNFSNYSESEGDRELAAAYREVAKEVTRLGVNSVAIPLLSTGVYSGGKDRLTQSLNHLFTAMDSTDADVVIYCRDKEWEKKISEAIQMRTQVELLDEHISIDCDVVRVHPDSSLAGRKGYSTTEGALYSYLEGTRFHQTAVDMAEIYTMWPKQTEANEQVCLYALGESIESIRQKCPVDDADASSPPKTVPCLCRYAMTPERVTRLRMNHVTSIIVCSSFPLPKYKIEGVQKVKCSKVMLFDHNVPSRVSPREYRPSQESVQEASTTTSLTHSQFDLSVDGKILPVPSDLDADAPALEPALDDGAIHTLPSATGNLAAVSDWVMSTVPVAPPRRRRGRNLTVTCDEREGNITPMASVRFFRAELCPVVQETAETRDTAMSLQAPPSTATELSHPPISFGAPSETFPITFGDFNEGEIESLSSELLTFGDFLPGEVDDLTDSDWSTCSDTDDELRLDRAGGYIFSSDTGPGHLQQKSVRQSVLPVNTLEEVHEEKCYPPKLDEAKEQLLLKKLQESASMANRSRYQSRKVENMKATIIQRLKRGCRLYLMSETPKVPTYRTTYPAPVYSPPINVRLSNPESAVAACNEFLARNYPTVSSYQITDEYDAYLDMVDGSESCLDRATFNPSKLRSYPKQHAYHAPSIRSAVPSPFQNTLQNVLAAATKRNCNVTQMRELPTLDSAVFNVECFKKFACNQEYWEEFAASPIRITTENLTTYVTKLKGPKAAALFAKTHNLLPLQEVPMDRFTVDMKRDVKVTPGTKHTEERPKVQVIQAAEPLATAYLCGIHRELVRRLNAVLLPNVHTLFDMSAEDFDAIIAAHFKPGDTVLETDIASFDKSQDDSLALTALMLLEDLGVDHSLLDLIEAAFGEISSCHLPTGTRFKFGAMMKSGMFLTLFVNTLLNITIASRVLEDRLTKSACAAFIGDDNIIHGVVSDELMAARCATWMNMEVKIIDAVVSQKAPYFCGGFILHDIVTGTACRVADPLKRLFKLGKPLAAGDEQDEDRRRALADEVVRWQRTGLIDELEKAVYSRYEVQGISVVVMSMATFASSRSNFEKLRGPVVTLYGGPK
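Enzyme 150 nM, substrate 2.5 uM (both final); Tris-HCl 10 mM pH 8.0 + 0.01% Tween 20; cpd up to 25 uM, 7 pts; 15 min preinc., 1 h RT; fluorescence ex 525/em 598.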
* marks the source's active call; other numbers are inactive results; i = inactive; ! = a repeat was not active; [ ] = dose if it differs, or a comment. Only a selection was taken, and hits are over-represented in it overall. On the % scale 0 is the no-effect control and ±100 the full control effect; potency means the concentration at half of the fitted maximal effect.

SMILES	nsP2pro primary
COc1cccc(-c2nc(-c3ccc(C(=O)O)cc3)no2)c1	i
O=C(O)c1ccnc2cc(-c3nc4ccccc4n3CCN3CCCCC3)sc12	4.8%
CCOc1ccc(CCNC(=O)c2cc3ccccc3n2Cc2ccccn2)cc1OCC	7.94µM*
Cn1cc(-c2cnc(Nc3cccnc3)c3c2CCO3)cn1	8.91µM*
COC(=O)[C@@H](N)CS	11.1µM*
O=C(c1ccccc1OCC1CCCNC1)N1CCOCC1 (stereo not given)	-9.8%
O=C(O)c1cc(O)c(O)c(O)c1	12.4µM*!
Cc1cc(=O)[nH]c2nnc(SCc3ccc(Cl)cc3Cl)n12	-14.9%
O=C(O)c1ccc(-c2ccc3ncnc(NCc4nccs4)c3c2)o1	11.2µM*
COCC1=C(C(=O)O)N2C(=O)[C@@H](NC(=O)/C(=N\OC)c3csc(N)n3)[C@H]2SC1	-10.8%
COc1ccccc1NCc1cccn1-c1nnc(N2CCCCCC2)s1	-26.9%
COc1ccc(C2Nc3ccccc3C(=O)N2Cc2ccco2)cc1CSc1c(C)cccc1C (stereo not given)	-4.1%
CCCn1c(=O)c2[nH]c(-c3cnn(Cc4cccc(C(F)(F)F)c4)c3)nc2n(CC)c1=O	-6.1%
COC1=C2C[C@H](C)C[C@H](OC)[C@H](O)[C@@H](C)/C=C(/C)[C@H](OC(N)=O)[C@@H](OC)/C=C\C=C(\C)C(=O)NC(=CC1=O)C2=O	12.4µM*
Cc1cnc(C2CCC2)n1CCC1CCN(C(=O)c2ccc3ccccc3n2)CC1	i
Clc1ccc2ncc(-c3cccc(NC4CNC4)n3)n2c1	-16.0%
COc1ccc(-n2c(-c3ccccc3F)nc3c(cnn3-c3ccc(C)cc3)c2=O)cc1	11.2µM*
CCOC(=O)[C@H](CS)NCCN[C@@H](CS)C(=O)OCC	11.1µM*
CC(=O)OC[C@@]12C(=O)C[C@@H](C)[C@]3(C[C@@H](c4ccoc4)OC3=O)[C@H]1CC[C@H](OC(C)=O)[C@]21CO1	-19.9%[10 µM]
Cc1cc(C(=O)N2CCC(N3CCCC(C(=O)NCCc4ccccc4)C3)CC2)n[nH]1 (stereo not given)	-7.1%
Cn1nc2n(c1=O)CCN(C(=O)c1ccc(F)cc1F)CC2	4.3%
Cc1oc2c(c1C(=O)N1CCOCC1)CN(Cc1cccnc1)CC2	-11.3%
c1ccc(-n2ccc(-c3nnc4n3CCCCC4)c2)cc1	12.6µM*
CC(C)(C)CNc1ncnc2ccc(-c3ccc(C(=O)O)o3)cc12	i
CN1[C@H](C(=O)O)C[C@H](C(=O)NCC2(CO)CCCC2)[C@@H]1c1ccccc1F	-19.9%
SMILES	nsP2pro primary
CC(=O)O[C@@H]1[C@@H](OC(=O)/C=C/c2ccccc2)[C@H](C)O[C@@H](O[C@H]2[C@@H]3C=CO[C@@H](O[C@@H]4O[C@H](CO)[C@@H](O)[C@H](O)[C@H]4O)[C@@H]3[C@@]3(CO)O[C@@H]23)[C@@H]1OC(C)=O	-10.4%[10 µM]
Cc1ccccc1-c1noc(-c2cccnc2NCc2ccco2)n1	-27.5%
O=C(N1CCOCC1)N1C2CCC1CN(c1ccc(C(F)(F)F)cc1)C2	-17.2%
O=C(c1cc2n(n1)CC(c1ccc(Cl)cc1)OC2)N1CCCCC1 (stereo not given)	2.1%
CCOc1cccc(CNc2ccc(O)cc2)c1OCc1ccccc1Cl	11.2µM*
O=C(COc1ccccc1)N[C@H]1CO[C@H]2[C@@H]1OC[C@@H]2Nc1nccc(-c2cccs2)n1	-12.4%
CNS(=O)(=O)Cc1ccc2[nH]cc(CCN(C)C)c2c1	-19.1%
CCn1c(=O)cc(OCC(=O)NCc2ccccc2OC)c2ccccc21	-7.5%
C=C1C(=O)O[C@H]2[C@H]1[C@@H](OC(=O)/C(C)=C\C)C[C@]1(C)O[C@@H]1[C@H]1O[C@H]1C(=C)[C@H]2O	-4.5%
C[C@@H]1O[C@@H](O[C@H]2[C@@H]3C=CO[C@@H](O[C@@H]4O[C@H](CO)[C@@H](O)[C@H](O)[C@H]4O)[C@@H]3[C@@]3(CO)O[C@@H]23)[C@H](OC(=O)/C=C/c2ccccc2)[C@H](O)[C@H]1O	23.2%[10 µM]
CCCCC(=O)O	-3.8%
CC1=C(C(=O)Nc2nnc(-c3ccccc3)s2)C(c2nn(C)cc2Cl)N=C(Nc2nc3ccccc3o2)N1 (stereo not given)	i
Cn1ccnc1C(=O)N1C[C@@H](COCC2CC2)[C@H](c2ccncc2)C1	i
CCO/N=C(\C(=O)N[C@@H]1C(=O)N2C(C(=O)O)=C(Sc3nc(-c4cc[n+](C)cc4)cs3)CS[C@H]12)c1nsc(NP(=O)(O)O)n1	11.1µM*
CC(C)NC(=O)C1CCC(=O)N1C1CCN(C(=O)CC(C)(C)C)CC1 (stereo not given)	2.9%
CC(CC(c1ccccc1)c1ccccc1)NC(C)(C)C (stereo not given)	-5.1%
OCCN1CCN(C(c2ccc(Cl)cc2Cl)c2sc3nc(-c4ccco4)nn3c2O)CC1 (stereo not given)	-0.2%
COc1ccc2c(O[C@@H]3C[C@H]4C(=O)N[C@]5(C(=O)O)C[C@H]5/C=C\CCCCC[C@H](NC(=O)OC5CCCC5)C(=O)N4C3)cc(-c3csc(NC(C)C)n3)nc2c1	-12.0%
CCCCCCCCCCCCCCCC(=O)O[C@@H]1CC(C)=C(/C=C/C(C)=C/C=C/C(C)=C/C=C/C=C(C)/C=C/C=C(C)/C=C/C2=C(C)C[C@@H](OC(=O)CCCCCCCCCCCCCCC)CC2(C)C)C(C)(C)C1	8.8%
C=C(C)C1CCC2(C(=O)O)CCC3(C(=O)O)C(CCC4C5(C)CCC(O)C(C)(C(=O)O)C5CCC43C)C12 (stereo not given)	-2.7%[10 µM]
Cc1cc(-c2ccc(N=Nc3ccc4c(S(=O)(=O)O)cc(S(=O)(=O)O)c(N)c4c3O)c(C)c2)ccc1N=Nc1ccc2c(S(=O)(=O)O)cc(S(=O)(=O)O)c(N)c2c1O	12.4µM*
CC(=O)NCCC(=O)N1CCC2(CC1)CC(NC(C)=O)c1ccccc12 (stereo not given)	-13.4%
C[C@H](Nc1cc2c(-c3ccc4c(c3)OCO4)noc2cn1)c1ccccc1	-23.5%
NCC(=O)N[C@H]1CN(c2nccc(C(F)(F)F)n2)C[C@@H]1C1CC1	i
O=C(Nc1ccccc1)N[C@H]1CO[C@H]2[C@@H]1OC[C@@H]2Nc1nccc(-c2cccs2)n1	50.0%[39.2 µM]
SMILES	nsP2pro primary
CO[C@H]1/C=C\O[C@@]2(C)Oc3c(C)c(O)c4c(O)c(c5c(c4c3C2=O)=NC2(CCN(CC(C)C)CC2)N=5)NC(=O)/C(C)=C\C=C/[C@H](C)[C@H](O)[C@@H](C)[C@@H](O)[C@@H](C)[C@H](OC(C)=O)[C@@H]1C	15.0%
CC(C)c1cccc(C(C)C)c1O	-4.7%
Cn1cc(-c2cnc(Nc3ccc(F)cc3)c3c2CCO3)cn1	-5.4%[39.2 µM]
O=C(O)c1ccc(-c2ccc3ncnc(NCCc4cnc[nH]4)c3c2)o1	i
Cc1csc(CNc2ncnc3ccc(-c4ccc(C(=O)O)o4)cc23)n1	-11.0%
CCCCN1CCc2nc(N3CCN(C)CC3)ncc2C1	10µM*
O=C(c1cc(CC2(NCc3ccccc3F)COC2)no1)N1CCCCC1	-1.7%[39.2 µM]
CC(O)CC(=O)O (stereo not given)	15.9µM*
Cc1noc(C)c1-c1cnc(Nc2ccc(CN3CCN(C)CC3)cc2)c2c1CCO2	-9.1%[39.2 µM]
Cc1c(C(=O)OC2CCCCC2)[nH]c2c1C(=O)CC(c1ccccc1Cl)C2 (stereo not given)	-14.5%
COC(=O)c1ccc(O)c2ncc(N3CCN(C)CC3)cc12	i
Oc1cccc(-c2nc(N3CCOCC3)c3sccc3n2)c1	11.9%
CCOC(=O)NNc1nncc2ccccc12	6.9%
COc1cc2nccc(Oc3ccc(NC(=O)Nc4cc(C)on4)c(Cl)c3)c2cc1OC	58.1%
CC(=O)OCC(=O)[C@@]1(O)[C@H](C)C[C@H]2[C@@H]3C[C@H](F)C4=CC(=O)C=C[C@]4(C)[C@@]3(F)[C@@H](O)C[C@@]21C	-6.9%
CC1CC2OCC3(O)CCC(O)C(C14CC(c1ccoc1)OC4=O)C23CO (stereo not given)	-21.2%
Cc1nnc2n1CCC(N(C)C(=O)NCCc1ccccc1)CC2 (stereo not given)	-0.7%
C=Cc1c(C)c2cc3nc(c(CC(=O)N[C@@H](CC(=O)O)C(=O)O)c4nc(cc5[nH]c(cc1[nH]2)c(C)c5CC)C(C)=C4C(=O)O)[C@@H](CCC(=O)O)[C@@H]3C	1.8%
COc1ccc(Oc2c(Cl)cnn(-c3cc(C)cc(C)c3)c2=O)cc1	-0.1%
Cc1ccccc1CN1CCc2nc(N3CCN(c4ncccn4)CC3)ncc2C1	52.0%
CCc1cc(/C(C)=N/OCc2ccc(C3CCCCC3)c(C(F)(F)F)c2)ccc1CN1CC(C(=O)O)C1	64.2%
CCOc1ccc(NC(=O)c2c(NCc3cccnc3)sc3c2CCC(C)C3)cc1 (stereo not given)	11.2µM*

High-throughput results deposited in PubChem BioAssay by National Center for Advancing Translational Sciences (NCATS).
